Experimental data: PubChem BioAssay (NCATS)
Values joined by “and” are separate entries in the source; they are usually repeats but may differ in a detail not shown here. Equal entries are not always repeated. Inconclusive results are not listed. Active and inactive are the calls of the source. Calls follow the shape of the dose curve; as a rule, active = well fitted inhibition curve with a large enough effect; inconclusive = small, poorly fitted or top-dose-only effect; inactive = flat fitted curve, though single readings scatter.

Legend:
Assay in all cases: Cytotoxic Profiling of Annotated Libraries Using Quantitative High-Throughput Screening (AID 1296008); also: nearly all actives have a fitted effect of over 60% in size
Details in all cases: Five cell lines viability, CellTiter-Glo ATP luminescence, 48-72 h; max response: hits give low values
CRL-7250 = normal cell line; tested on: CRL-7250
Summary of the method: (§1)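 Cells exposed to compounds for 48 or 72 hr at 37 degrees Celsius. Viability read as ATP-coupled luminescence with CellTiter-Glo after 10 min at room temperature.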

HEK293 = tested on: HEK293
Summary of the method: as §1

HaCat = tested on: HaCat
Summary of the method: as §1

KB-3-1 = tested on: KB-3-1
Summary of the method: as §1

NIH3T3 = tested on: NIH3T3
Summary of the method: as §1

Measured: max response
% is scaled to controls: 0 for no effect and ±100 for the full control effect.

C=C(C)[C@@H](C)[C@H]1O[C@]23C[C@]4(CO2)C(CCC2[C@@]5(C)CC[C@H](O[C@@H]6OC[C@H](O)[C@H](O[C@@H]7O[C@H](CO)[C@@H](O)[C@H](O)[C@H]7O)[C@H]6O[C@@H]6O[C@@H](CO)[C@H](O)[C@H]6O)C(C)(C)C5CC[C@]24C)C3[C@@](C)(O)[C@@H]1OC(C)=O (stereo not given in full)
inactive: CRL-7250 | HEK293 | HaCat -4.68% | KB-3-1 -3.84% | NIH3T3

CC(=O)OC(C)OC(=O)C(C)c1ccc(-c2ccccc2)c(F)c1 (stereo not given)
inactive: CRL-7250 -4.19% | HEK293 -11.4% | HaCat | KB-3-1 1.74% and -23.2% | NIH3T3

CC(/C=C/C1(O)C(C)(C)CC(O)CC1(C)O)OC1OC(CO)C(O)C(O)C1O (stereo not given)
inactive: CRL-7250 | HEK293 | HaCat -8.69% | KB-3-1 | NIH3T3

CCCCN(CCCC)C(=O)CN1C[C@H](c2ccc3c(c2)OCO3)[C@@H](C(=O)O)[C@@H]1c1ccc(OC)cc1
inactive: CRL-7250 -2.69% | HEK293 | HaCat | KB-3-1 | NIH3T3 2.42% and 5%

O=C(OCc1cccc(O)c1O[C@@H]1O[C@H](CO)[C@@H](O)[C@H](O)[C@H]1O)C1(O)C(=O)C2C=CC1C1C=CC(=O)C(O)(C(=O)OCc3cccc(O)c3O[C@@H]3O[C@H](CO)[C@@H](O)[C@H](O)[C@H]3O)C21 (stereo not given in full)
inactive: CRL-7250 -8.04% | HEK293 | HaCat | KB-3-1 | NIH3T3 3.82%

C=C1C[C@]23C[C@H]1CC[C@H]2[C@]1(C)CCC[C@@]2(CO)C(=O)O[C@H]([C@H]21)[C@@H]3O
inactive: CRL-7250 -1.22% | HEK293 | HaCat | KB-3-1 6.36% | NIH3T3 2.59%

CC(C)C1=CC2=CCC3[C@](C)(CCC[C@@]3(C)C(=O)O)C2CC1=O (stereo not given in full)
inactive: CRL-7250 | HEK293 | HaCat 1.19% | KB-3-1 8.65% | NIH3T3

CC(C(=O)O)C1CCC2(C)C3C(=O)C=C4C(CCC(=O)C4(C)C)C3(C)CCC12C (stereo not given)
inactive: CRL-7250 0.281% | HEK293 | HaCat -2.22% | KB-3-1 | NIH3T3

CC1C(=O)CC2C3C(O)CC(C(=O)O)C12CC3(C)C (stereo not given)
inactive: CRL-7250 | HEK293 | HaCat | KB-3-1 3.18% | NIH3T3

CCOC(=O)N1CCC(NCCNC(=O)c2ccccc2C)CC1
inactive: CRL-7250 3.66% | HEK293 | HaCat -7.3% | KB-3-1 6.5% | NIH3T3

COc1cc(/C=C/C(=O)OC(C)(C)C(OC2OC(CO)C(O)C(O)C2O)C(=O)OCc2ccc(OC3OC(CO)C(O)C(O)C3O)cc2)ccc1O (stereo not given)
inactive: CRL-7250 -9.61% | HEK293 | HaCat 3.1% | KB-3-1 5.7% | NIH3T3

COc1c2c(c(C)c3c1C(=O)OC3)O[C@@]1(C)C[C@@H](O)[C@]34O[C@](OC)(CC[C@]3(C)[C@H]1C2)OC4(C)C
inactive: CRL-7250 | HEK293 | HaCat -1.6% | KB-3-1 | NIH3T3 2.2%

c1ccc(Nc2nc3c(s2)CCCc2[nH]ncc2-3)nc1
inactive: CRL-7250 -6.19% | HEK293 | HaCat | KB-3-1 | NIH3T3 3.95%

CC1(C)O[C@@]2(C)CC[C@@H]1C[C@@H]2OC1OC(CO)C(O)C(O)C1O (stereo not given in full)
inactive: CRL-7250 | HEK293 | HaCat -5.55% | KB-3-1 | NIH3T3 -8.31%

Clc1ccc(CN[C@H]2CCN(c3ncc(Br)cn3)C2)c(Cl)c1
inactive: CRL-7250 -7.31% | HEK293 | HaCat | KB-3-1 -14.8% | NIH3T3 4.57%

COc1ccc(C2=CC(=O)OC2Cc2ccc(O)cc2)c(O)c1 (stereo not given)
inactive: CRL-7250 | HEK293 | HaCat | KB-3-1 6.42% | NIH3T3 1.17%

Cc1cc(O)cc(Oc2cc(C)c(C(=O)O)c(O)c2)c1
inactive: CRL-7250 -27.9% | HEK293 | HaCat | KB-3-1 | NIH3T3 4.83%

CC(=O)[C@@H]1CC[C@]2(C(=O)O)CC[C@]3(C)C(CCC4[C@@]5(C)CC[C@H](O)C(C)(C)C5CC[C@]43C)C12 (stereo not given in full)
inactive: all assays above

CC(C)(O)c1ccc2c(c1)C(O)CC1C(C)(C(=O)O)CCCC21C (stereo not given)
inactive: CRL-7250 -4.52% | HEK293 | HaCat | KB-3-1 3.03% | NIH3T3

C=CCc1ccc(O[C@@H]2O[C@H](CO)[C@@H](O)[C@H](O)[C@H]2O)c(OC)c1
inactive: CRL-7250 -5.9% | HEK293 | HaCat | KB-3-1 | NIH3T3
